# ID4 SMM = binders of human ID4 protein; 31,000 compounds, 1.2% hits; calls only; small molecule microarray, Flag-ID4 binding, fluorescence F/B; P47928; call rule not given here;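 note: a binder raises fluorescence above local background on the spot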
# Target sequence (P47928 whole entry, looked up): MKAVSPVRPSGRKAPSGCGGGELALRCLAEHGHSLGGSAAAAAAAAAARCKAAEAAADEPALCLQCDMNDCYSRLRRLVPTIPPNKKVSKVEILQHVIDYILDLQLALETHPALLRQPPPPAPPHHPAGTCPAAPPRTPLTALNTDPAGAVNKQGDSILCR
# * hit, by the source's call; i = inactive; + = active, no number. This is one part of a sample in which hits are shown more often than they occur.
SMILES,ID4 SMM
COC(=O)CCCCCCC(=O)Nc1ccc(NC(=O)CCCC[P+](c2ccccc2)(c2ccccc2)c2ccccc2)cc1,+
COC(=O)c1ccc(NC(=O)CCn2nc(-c3ccccc3)c3ccccc3c2=O)cc1,i
O=C(CSc1nnnn1-c1ccccc1)Nc1cc(Cl)ccc1C(=O)O,i
NC(=O)c1ccc(-n2c(CCC(=O)O)ccc2-c2ccccc2)cc1,i
CC(=O)N(C)C[C@@H]1Oc2cc(-c3ccccc3C)ccc2S(=O)(=O)N([C@H](C)CO)C[C@@H]1C,+
CNC[C@H]1Oc2ccc(NC(=O)Nc3ccc4c(c3)OCO4)cc2CC(=O)N([C@@H](C)CO)C[C@@H]1C,+
COc1ccc(OC)c(NC(=O)c2ccc(C)c(S(=O)(=O)Nc3ccc(C)cc3)c2)c1,+
Cc1nn(-c2ccccc2)cc1C1C=C(c2ccc(Cl)cc2)N=C2SCC(=O)N21 (stereo not given),i
COC(=O)c1c(NC(=O)COc2ccccc2)sc(C)c1-c1ccccc1,i
O=C(Cc1ccccc1[N+](=O)[O-])Nc1ccc(S(=O)(=O)N2CCCCC2)cc1,i
N#Cc1c(NC(=O)Cn2c(=O)oc3cc(Br)ccc32)sc2c1CCCC2,i
O=C(O)CCc1ccc(-c2cccs2)n1-c1cccc(C(F)(F)F)c1,i
O=C(CSc1nnc(-c2cccnc2)n1-c1ccccc1)N1CCN(c2ccc(F)cc2)CC1,+
Cc1ccc(N2CC(C(=O)Nc3ccc(S(=O)(=O)NCC4CCCO4)cc3)CC2=O)cc1 (stereo not given),+
CC(C)Nc1nc(Oc2ccc(=O)[nH]n2)nc(N(C)C)n1,i
COC(=O)c1ccccc1NC(=O)c1ccc(NC(=O)COc2ccccc2C)cc1,i
CNC[C@@H]1OCCCC[C@H](C)Oc2ccc(NS(=O)(=O)c3cccs3)cc2C(=O)N([C@@H](C)CO)C[C@H]1C,i
C[C@@H]1CN([C@@H](C)CO)C(=O)c2cc(/C=C/c3ccccc3)cnc2O[C@H]1CN(C)C(=O)Nc1ccccc1F,+
C[C@@H]1CCCCO[C@@H](CN(C)C(=O)Nc2ccccc2)[C@@H](C)CN([C@H](C)CO)C(=O)c2cc(NC(=O)Nc3ccccc3)ccc2O1,i
CNC[C@H]1OCCCC[C@@H](C)Oc2ccc(NC(=O)Nc3ccc4c(c3)OCO4)cc2C(=O)N([C@@H](C)CO)C[C@H]1C,+
O=C(CN1CCN(S(=O)(=O)c2ccc3ccccc3c2)CC1)Nc1ccc(Br)cc1,i
Cc1ccc2ccc(C(Nc3ccccn3)c3cccc([N+](=O)[O-])c3)c(O)c2n1 (stereo not given),i
COC(=O)CCCCCCC(=O)Nc1ccc(C2OC(CSc3ccccn3)CC(c3ccccc3)O2)cc1 (stereo not given),i
CC(C)C[C@@H]1NC(=O)[C@@H]2C[C@H](C(=O)O)[C@H](c3cccc(OCCO)c3)N2C1=O,i
COCC(=O)N(C)C[C@H]1Oc2cc(C3=CCCC3)ccc2S(=O)(=O)N([C@@H](C)CO)C[C@H]1C,i
SMILES,ID4 SMM
CCCNC(=O)N(C)C[C@@H]1Oc2cc(C3=CCCC3)ccc2S(=O)(=O)N([C@@H](C)CO)C[C@H]1C,i
COc1ccc(N(C(=O)c2ccccc2)S(=O)(=O)c2cccc([N+](=O)[O-])c2)cc1,i
Cc1cc(=O)oc2cc(OC(C)C(=O)NCC3CCCO3)ccc12 (stereo not given),i
CCOC(=O)c1cc(NC(=O)CSc2nc3ccccc3[nH]2)ccc1Cl,i
CC(=O)c1cccc(NC(=O)NCc2cccnc2)c1,i
Cc1ccccc1NC(=O)COc1ccc(-c2nc3sc4c(c3c(=O)[nH]2)CCCC4)cc1,i
CNC[C@H]1Oc2ccc(NC(=O)Nc3ccccc3)cc2CC(=O)N([C@H](C)CO)C[C@@H]1C,i
O=C(O)CCCCCCC(=O)Nc1ccc(C2OC(CSCCO)CC(c3ccccc3)O2)cc1 (stereo not given),+
Cc1noc(C)c1S(=O)(=O)N(C)C[C@H]1Oc2ccc(NC(=O)CCCN(C)C)cc2C(=O)N([C@H](C)CO)C[C@@H]1C,+
CC(C)NC(=O)N(C)C[C@H]1Oc2cc(C3=CCCC3)ccc2S(=O)(=O)N([C@H](C)CO)C[C@H]1C,i
C[C@@H]1CN([C@H](C)CO)C(=O)c2cc(NC(=O)Nc3ccc4c(c3)OCO4)ccc2O[C@@H]1CN(C)Cc1ccncc1,i
Cc1cc(-c2ccccc2)nc(SCC(=O)Nc2ccccc2C#N)n1,i
C[C@H]1CN([C@@H](C)CO)C(=O)Cc2cc(NC(=O)Cn3cnnn3)ccc2O[C@@H]1CN(C)C(=O)Nc1ccccc1,i
COC(=O)COc1cccc(NC(=O)c2ccc(C)cc2)c1,i
CCCOc1ccc(C2C(C(=O)Nc3ccccc3OC)=C(C)Nc3ncnn32)cc1OC (stereo not given),i
COC(=O)c1cc(-c2ccccc2)sc1NC(=S)Nc1ccn(C)n1,i
O=C(COc1ccc(I)cc1)Nc1ccc(O)cc1C(=O)O,i
C[C@@H]1CN([C@@H](C)CO)S(=O)(=O)c2ccc(-c3ccc(C(=O)N(C)C)cc3)cc2O[C@@H]1CN(C)C(=O)C1CCOCC1,i
C[C@@H]1CN([C@H](C)CO)C(=O)c2cc(C#Cc3cccnc3)cnc2O[C@@H]1CN(C)C,i
C[C@@H]1CCCCO[C@H](CN(C)Cc2ccccc2)[C@@H](C)CN([C@@H](C)CO)C(=O)c2cc(NS(=O)(=O)c3ccccc3)ccc2O1,i
COC(=O)Cc1c(C)nc2nc(NCc3ccccc3)[nH]n2c1=O,i
NCCCCCCNC(=O)[C@@H]1C[C@@H]2C(=O)NCC(=O)N2[C@@H]1c1ccc(O)cc1,+
COc1cccc(C(=O)NC(c2ccc(C)cc2)c2cc(Cl)c3cccnc3c2O)c1 (stereo not given),i
C[C@H](CO)N1C[C@H](C)[C@@H](CN(C)C(=O)Nc2ccc3c(c2)OCO3)Oc2ccc(NC(=O)Cc3ccccc3)cc2CC1=O,+
Cc1ccc(-n2c(SCC(=O)Nc3ccccc3-c3ccccc3)nc3ccccc3c2=O)cc1,i
SMILES,ID4 SMM
COc1ccc(C(=O)Nc2ccccc2)cc1S(=O)(=O)Nc1cccnc1,i
CNC[C@H]1Oc2ccc(NC(=O)Cc3ccccc3)cc2CC(=O)N([C@H](C)CO)C[C@@H]1C,+
O=C(NCc1n[nH]c(=O)c2ccccc12)c1cc2ccccc2oc1=O,i
C[C@@H]1CN([C@@H](C)CO)C(=O)Cc2cc(NC(=O)Cc3cn(C)c4ccccc34)ccc2O[C@H]1CN(C)CC1CC1,i
Cc1ccnc(NC(c2cccc(Cl)c2)c2ccc3ccc(C)nc3c2O)c1 (stereo not given),i
C=C[C@@]1(C)CCC2=C(C1)C(=O)CC1[C@](C)(C(=O)O)CCC[C@]21C (stereo not given in full),i
O=S(=O)(c1ccc(Cl)cc1)N1CCN(C(=S)NCc2ccco2)CC1,i
C[C@@H]1CN([C@H](C)CO)C(=O)c2cc(-c3cccnc3)cnc2O[C@@H]1CN(C)C,i
CNC[C@@H]1Oc2ccc(NC(=O)Cc3cn(C)c4ccccc34)cc2CC(=O)N([C@H](C)CO)C[C@@H]1C,i
C[C@@H]1CN([C@@H](C)CO)C(=O)c2cc(-c3cccc(C(=O)N(C)C)c3)cnc2O[C@H]1CN(C)C,i
Cc1ccc(C(=O)NCCN2CCOCC2)cc1S(=O)(=O)N1CCCCC1,i
O=C1O[C@H](c2ccccc2)[C@H](c2ccccc2)N2[C@H]1[C@@H](C(=O)N1CCCCCCC1)[C@]1(C(=O)Nc3ccccc31)[C@H]2c1ccc(OCCO)cc1,i
O=C(O)c1cccc(CSc2nnc(-c3ccncc3)o2)c1,i
O=C1CC(c2cccs2)Cc2nc(NCCN3CCOCC3)ncc21 (stereo not given),i
Cc1c(Cl)cccc1NC(=O)COc1ccc(C(=O)Nc2cccc(C(F)(F)F)c2)cc1,i
CC(Sc1nc(N)cc(N)n1)C(=O)Nc1cccc(Cl)c1 (stereo not given),i
CNC[C@@H]1Oc2ccc(NC(=O)Nc3ccc4c(c3)OCO4)cc2CC(=O)N([C@@H](C)CO)C[C@@H]1C,i
COc1ccc(C)cc1S(=O)(=O)N1CCCC(C(=O)Nc2ccccc2)C1 (stereo not given),i
OC(COc1ccccc1Cl)Cn1cnc2ccccc21 (stereo not given),i
C[C@H]1CN([C@@H](C)CO)C(=O)c2cc(NC(=O)NC3CCCCC3)ccc2O[C@@H]1CN(C)S(=O)(=O)c1ccc(Cl)cc1,i
Cc1coc(C)c1C(=O)CC1(O)C(=O)N(CCc2ccccc2)c2ccc(Cl)cc21 (stereo not given),i
CCCc1nnc2n1N=C(c1ccc(Br)cc1)CS2,i
